BaF3 tox – parental Ba/F3 viability inhibition as JAK2V617F counter-screen | CellTiter-Glo ATP luminescence | inhibition, % at 5.6 µM | 1.1% of 220,000 active;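 active = inhibition above a per-campaign cutoff, the mean inhibition of all tested compounds plus 3 SD, cut at about 27% in these data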
Ba/F3 V617F tox – reduce viability of Ba/F3 cells dependent on JAK2V617F; Ba/F3 EpoR-JAK2V617F viability, ATP luminescence; inhibition, % at 5.6 µM; 1.1% of 220,000 active; AID 1446;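 active = inhibition above the campaign mean plus 3 SD over all tested compounds, cut at about 24% in these data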;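 also: cytokine-independent growth of Ba/F3 cells driven by EpoR plus mutant JAK2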
KLF5 inhibitor – inhibitors of KLF5 expression | DLD-1 KLF5 promoter-luciferase reporter, luminescence | inhibition, % at 5 µM | 0.23% of 290,000 active | AID 1700;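 active = inhibition above a per-plate limit of that plate's mean compound inhibition plus 3 SD, cut at about 60% in these data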;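 also: higher means less KLF5 promoter-driven luciferase light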
IEC-6 cytotox – counter-screen for KLF5 inhibitors: cytotoxicity in IEC-6 cells. IEC-6 cytotoxicity, luminescence viability. inhibition, % at 5 µM. 0.78% of 290,000 active. AID 1825; in the data active = inhibition above about 22%
APP transl inh – APP translation inhibition; SH-SY5Y APP 5'UTR-luciferase reporter, luminescence; inhibition, % at 2 µM; 0.82% of 190,000 active; AID 1285;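 active = inhibition above a set limit, derived from the sample mean plus 3 SD, cut at about 45% in these data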
Hits are given with their value; 0 = inactive; - = not tested or not shown. Sampled rows, rich in hits. Any-hit rate of the full collection: about 1.9%.

SMILES | BaF3 tox | Ba/F3 V617F tox | KLF5 inhibitor | IEC-6 cytotox | APP transl inh
Cn1nc(CC(=O)Nc2ccc3c(c2)OCCO3)c2ccccc2c1=O | 53 | 48 | 0 | 0 | 0
Cc1cc(-n2c(C)cc(C(=O)CSc3ncnc4ccccc34)c2C)no1 | 51.1 | 43.8 | 0 | 0 | 0
C=CCNc1nc2c(c(=O)n(C)c(=O)n2C)n1CC | 0 | 0 | 0 | 0 | 0
CC(=O)n1cc(N(C(=O)CCl)c2ccc(C)cc2)c2ccccc21 | 28.3 | 98.8 | 0 | 23.4 | -
Cc1ccc(-n2ncc3c(=O)n(CC(=O)N(C(C)C)C(C)C)cnc32)cc1 | - | - | 0 | 0 | -
Cc1ccc2cc(C)c3nnc(SCc4ccc(C(=O)O)cc4)n3c2c1C | 0 | 0 | 0 | 0 | -
CCOc1cccc(OCCCCN2CCOCC2)c1 | 0 | 0 | 0 | 0 | 0
Cc1ccc(C(=O)Nn2c(C)nc3ccccc3c2=O)cc1C | - | - | 0 | 0 | -
COC(=O)C1=C(C)N(C)C(=O)NC1c1cccc2ccccc12 (stereo not given) | - | - | 0 | 0 | -
Cn1nc(CC(=O)Nc2ccc(N3CCN(C(=O)OC(C)(C)C)CC3)cc2)c2ccccc2c1=O | 60 | 50 | 0 | 0 | 0
Nc1cc(Cl)ccc1N1CCCCCC1 | 56 | 42 | 0 | 0 | 0
CCn1c2ccccc2c2cc(NC(=O)CSc3nnc(-c4ccccc4)o3)ccc21 | 0 | 0 | 0 | 0 | 58
CCCCOc1ccccc1C1CC(=O)NC2=C1C(=O)CCC2 (stereo not given) | 83 | 82 | 0 | 84 | 88
COc1cc(C(=O)Oc2ccccc2/C=N/NC(=O)c2ccc(C)c(Cl)c2)cc(OC)c1OC | 0 | 0 | 0 | 0 | 50.4
Cn1c(=O)c2c(nc(NCCc3ccccc3)n2Cc2ccc(F)cc2)n(C)c1=O | 0 | 0 | 0 | 0 | 0
Cc1ccc(C(=O)N2CCOCC2)c(F)c1F | 90.1 | 0 | 0 | 0 | 0
CN(C)CCNC(=O)C12CC3(C)CC(C)(CC(C)(C3)C1)C2 | 58.9 | 0 | 0 | 0 | 0
CC1=CC(C)[C@@H]2COC(c3ccc(O)cc3)[C@H]1C2C (stereo not given in full) | - | - | 0 | 0 | -
O=C(CCCOc1ccc(Cl)cc1Cl)NCCc1ccccn1 | - | - | 0 | 0 | -
COc1ccc(-c2cnnc(N/N=C/c3c(C)nn(-c4ccccc4)c3Cl)n2)cc1 | 0 | 0 | 0 | 0 | 62.0
O=C(Nc1ccc(Cl)cc1)Nc1ccccc1NS(=O)(=O)c1cccs1 | 62 | 0 | 0 | 0 | 0
C/C(CC(=O)Nc1cc(C)ccn1)=N\NC(=O)c1ccc(C(C)(C)C)cc1 | - | - | 0 | 0 | -
c1ccc(-c2nnc(-c3ccccn3)nc2NC2CCCCC2)cc1 | 94.5 | 63.8 | 0 | 0 | 76.7
COc1ccccc1-c1noc(CCC(=O)NC2CCCCC2)n1 | - | - | 0 | 0 | -
COc1ccc(Cc2nc3ccc(C(=O)NC(C)c4cn(C)nc4C)cc3o2)cc1 (stereo not given) | - | - | 0 | 0 | -
SMILES | BaF3 tox | Ba/F3 V617F tox | KLF5 inhibitor | IEC-6 cytotox | APP transl inh
Cc1ccc(NC(=O)c2cc(N3C(=O)CCC3=O)ccc2N2CCOCC2)cc1 | 0 | 0 | 0 | 0 | 0
CC(=O)Nc1ccc(NC(=O)CS(=O)(=O)c2cn(CC(=O)N3CCCC3)c3ccccc23)cc1 | - | - | 0 | 0 | -
Cc1ccn2c(Nc3ccc4c(c3)OCO4)c(-c3ccccn3)nc2c1 | 0 | 0 | 0 | 0 | 52
OC(COc1ccc(CNCCc2ccc(C(F)(F)F)cc2)cc1)CN1CCCCC1 (stereo not given) | 103 | 102 | 0 | 99 | 0
O=C(N/N=C(\c1ccccc1)c1ccccn1)c1cccc([N+](=O)[O-])c1 | 91.2 | 99.0 | 67.4 | 89.0 | 85.2
CCC(CC)C1C(C#N)=C(N)Oc2n[nH]c(C)c21 (stereo not given) | 92 | 0 | 0 | 0 | 0
O=C(Nc1ccccc1)c1ccc(CN2CCc3ccccc3C2)cc1 | 0 | 0 | 0 | 0 | 0
CC(=O)c1ccc(-n2cc(-c3ccc(C(C)(C)C)cc3)[n+]3c2SCCC3)cc1 | 62 | 55 | 0 | 0 | 0
Cc1cc(C)c2c(c1)/C(=N/NS(=O)(=O)c1ccc(Br)cc1)CCC2 | 0 | 0 | 0 | 0 | 81.0
OC(COc1ccccc1)CN1CCCCCC1 (stereo not given) | 81 | 0 | 0 | 0 | 0
CCOC(=O)C1=C(c2ccccc2)NC(=O)NC1c1ccsc1 (stereo not given) | - | - | 0 | 0 | -
O=C(NCCc1ccccc1Cl)c1ccc2nc3ccccc3c(=O)n2c1 | - | - | 0 | 0 | -
CCN(CC)S(=O)(=O)c1cccc(NC(=O)C(=O)c2c(-c3ccccc3)cc3ccccn23)c1 | 0 | 0 | 0 | 0 | 0
O=C(NCCOC(=O)c1c(F)cccc1Cl)c1c(F)cccc1Cl | - | - | 0 | 0 | -
CCn1c(SCC(=O)NCc2ccccc2)nnc1C(CO)NC(=O)c1ccccc1 (stereo not given) | - | - | 0 | 0 | -
COc1ccccc1C(=O)C1CCCN(Cc2cccc(OCCO)c2)C1 (stereo not given) | - | - | 0 | 0 | -
COc1ccc(C(CNC(=O)C2CCN(S(=O)(=O)c3ccc(F)cc3)CC2)N(C)C)cc1 (stereo not given) | - | - | 0 | 0 | -
CC1=C/C(=N\OS(=O)(=O)c2ccccc2)C(C(C)C)=CC1=O | 78 | 86 | 0 | 0 | 96
CCC(CC)C1C(C#N)=C(N)Oc2n[nH]c(-c3ccccc3)c21 (stereo not given) | 0 | 0 | 0 | 0 | -
O=C(COc1ccc2ccccc2c1)Nc1ccccc1C(=O)O | - | - | 0 | 0 | -
Cc1cc2nnn(-c3nnc(-c4ccccc4)c4ccccc34)c2cc1C | 0 | 0 | 0 | 0 | 0
COc1cc(C2C(C#N)=C(N)Oc3cc4c(cc32)OCO4)cc(OC)c1OC (stereo not given) | 89.4 | 93.3 | 85.7 | 85.0 | 93.4
Cc1cccc(N2CCN(S(=O)(=O)c3c(C)nc4scc(C)n4c3=O)CC2)c1C | - | - | 0 | 0 | -
Cc1ccc2c(c1)C=CC(C)(C)S2=O (stereo not given) | 0 | 0 | 0 | 0 | 0
O=C(Cn1nnc(-c2ccc(Cl)cc2)n1)NC1CC2CCC1C2 (stereo not given) | 94 | 0 | 0 | 0 | 0
SMILES | BaF3 tox | Ba/F3 V617F tox | KLF5 inhibitor | IEC-6 cytotox | APP transl inh
Cc1ccc(N(CC(=O)N2CCN(c3ccccc3F)CC2)S(=O)(=O)c2c(C)noc2C)cc1 | - | - | 0 | 0 | -
COc1cc(C2C(C#N)=C(N)Oc3cc(N(C)C)ccc32)cc2c1OCO2 (stereo not given) | 0 | 0 | 0 | 0 | 97.3
O=C(O)c1ccccc1Nc1ccccc1C(=O)O | 0 | 0 | 0 | 0 | 0
Nc1c(Cl)ncnc1N/N=C/c1ccc2ccccc2n1 | 0 | 0 | 0 | 0 | 66.2
COc1ccc(-n2cc(-c3ccc(Cl)cc3)[nH]c2=S)cc1 | 0 | 0 | 0 | 0 | -
CCOC(=O)c1ccc(NC2c3ccccc3C(=O)N2c2cccnc2)cc1 (stereo not given) | 27.4 | 0 | 0 | 0 | 0
CCCn1c(SCC(=O)N2CCCC(C)C2)nnc1-c1ccccn1 (stereo not given) | 0 | 0 | 0 | 0 | 0
CCOc1ccccc1NC(=O)N1CCc2ccccc2C1 | - | - | 0 | 0 | -
COCCC(=O)N1CCCC(CNS(=O)(=O)c2ccc(OC)cc2)C1 (stereo not given) | 90 | 0 | 0 | 0 | 0
Cc1nc2ncccn2c1-c1csc(Nc2ccc(N(C)C)cc2)n1 | 81 | 79 | 0 | 22 | 94
COc1ccc(S(=O)(=O)c2ccc(OC)cc2)cc1 | 0 | 0 | 0 | 0 | 0
COc1ccc(C(=O)Nc2nnc(Cc3cccs3)s2)cc1OC | 41 | 39 | 0 | 0 | 0
CCn1c2ccccc2c2cc(NC(=O)CSc3nnc(-c4cccc(F)c4)o3)ccc21 | 0 | 0 | 0 | 0 | 47
Cc1ccc(NC(=S)NNC(=O)CSc2nc3ccccc3c(=O)n2-c2ccc(C)cc2)cc1 | 43 | 0 | 0 | 0 | 0
Cn1c(N=Nc2ccccc2)nc2ccccc21 | 31.3 | 31.2 | 0 | 38.3 | 0
N#CC(C#N)=C1C=CC=CN1/C(=C\c1ccco1)C(=O)c1ccc(Cl)cc1 | 0 | 0 | 0 | 0 | 95.9
